SW480 rerep: DNA re-replication induction in SW480 cells; SW480 DNA re-replication, Hoechst DNA content imaging, 48 h; Potency, µM (highest dose often 46.1 µM), for the others: at the top dose re-replication activation, usual class: activators; actives 1.8% (n = 340,000); AID 624297; also: potency is read from the fitted curve at half-maximal effect; % of control where 0% means no effect; nearly all actives have a fitted effect of over 55% in size
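Per well, 250 cells were exposed to pinned compound for 48 hr. Nuclear DNA was visualised with Hoechst (40 min, 37 C) and total object intensity recorded by fluorescence scanning.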
KB-3-1 cytotox: kills parental KB-3-1 adenocarcinoma cells. KB-3-1 viability, CellTiter-Glo ATP luminescence, 72 h. Potency, µM (top dose mostly 46.1 µM), actives largely listed as cytotoxic. actives 1.4% (n = 400,000). AID 1347075; also: potency is read from the fitted curve at half-maximal effect; % is scaled to controls: 0 for no effect and ±100 for the full control effect; nearly all actives have a fitted effect of over 60% in size
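Viability of parental KB-3-1 cells, measured by CellTiter-Glo luminescence, followed a 72 h incubation at 37 °C with pinned compounds in phenol-red-free DMEM containing 10% FBS.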
D3 antag: blocks the human D3 dopamine receptor | P35462 | D3R cells, DiscoveRx beta-arrestin luminescence, antagonist mode; active compounds read low | max response, negative = inhibition, % | actives 2.5% (n = 360,000) | AID 652054; in the data active = max response below about -50%; inconclusive = no clear call, values can overlap the other calls; also: % is scaled to controls: 0 for no effect and ±100 for the full control effect
Target sequence (P35462 whole entry, looked up): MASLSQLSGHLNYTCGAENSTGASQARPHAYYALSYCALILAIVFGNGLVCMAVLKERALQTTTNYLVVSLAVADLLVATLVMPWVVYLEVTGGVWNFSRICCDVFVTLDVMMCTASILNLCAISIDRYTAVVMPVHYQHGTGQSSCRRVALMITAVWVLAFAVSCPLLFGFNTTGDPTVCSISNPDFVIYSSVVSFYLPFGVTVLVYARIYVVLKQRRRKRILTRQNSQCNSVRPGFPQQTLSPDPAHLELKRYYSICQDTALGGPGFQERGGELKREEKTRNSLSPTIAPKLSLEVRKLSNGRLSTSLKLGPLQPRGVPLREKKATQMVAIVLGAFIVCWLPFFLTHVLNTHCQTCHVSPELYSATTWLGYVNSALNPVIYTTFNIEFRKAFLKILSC
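Cells expressing the human receptor were seeded at 1500 cells/well, incubated overnight at 37 degrees C in 5% CO2, then exposed to library compounds with dopamine controls for 90 minutes at 37 degrees C before luminescent detection.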
MCF10A rereplic: inducers of DNA re-replication in MCF 10A breast cells; Potency, µM (highest dose often 46.1 µM), for the others: at the highest dose activity, positive = re-replication, hits mostly activators; MCF 10A DNA re-replication, Hoechst nuclear intensity, 48 h; actives 2.9% (n = 350,000); also: potency is read from the fitted curve at half-maximal effect; % of control where 0% means no effect; nearly all actives have a fitted effect of over 50% in size
KB-V1 MDR tox: kills drug-selected multidrug resistant KB-V1 cells | actives 3.4% (n = 400,000) | Potency, µM (series often up to 46.1 µM), usual class: cytotoxic | KB-V1 MDR cells viability, CellTiter-Glo, 72 h; also: potency is read from the fitted curve at half-maximal effect; % is scaled to controls: 0 for no effect and ±100 for the full control effect; nearly all actives have a fitted effect of over 60% in size
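Cytotoxicity via CellTiter-Glo luminescence after 72 h compound exposure at 37 degrees C. Cells: drug-selected KB-V1 line, DMEM phenol-red free plus 10% FBS. Compounds tested at multiple concentrations; normalized data fitted to concentration-effect curves.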
D3 ag: agonists of human D3 dopamine receptor; max activation, %; D3R DiscoveRx beta-arrestin cells, luminescence, 90 min; AID 652048; P35462; actives 0.58% (n = 410,000); in the data active = max activation above about 30%; also: 0% is about no effect
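Cells at 1500/well, incubated overnight, then treated with pinned compounds (dopamine as control) for 90 min at 37 degrees C. DiscoveRx reagent added for 30 - 60 minutes at room temperature; luminescence read.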
* marks the source's active call; other numbers are inactive results; [ ] = remark or other dose. Only some compounds are listed: those with a hit (about 8.9% of all), similar ones and a draw of the others. Unless noted, calls follow the shape of the dose curve; as a rule, active = well fitted curve in the direction sought with a large enough effect; inconclusive = small, poorly fitted or top-dose-only effect, or another doubt; inactive = no such curve, though single readings can be large; an effect the other way counts as inactive or inconclusive.

Results for Cc1ccc(C2c3c(oc4ccccc4c3=O)C(=O)N2c2ccc(C)cn2)cc1 (centres undefined) ?
D3 ag: 1.9

How did CN1CCN(Cc2nc3c(c(=O)n(C)c(=O)n3C)n2CCCc2ccccc2)CC1 do in these assays?
SW480 rerep: -9.6%; KB-3-1 cytotox: inactive; D3 antag: -52.0*; MCF10A rereplic: 5.2%; KB-V1 MDR tox: inactive; D3 ag: 0.6

How did COC(=O)c1ccc(OCCOCCOc2cccc3ccc(C)nc23)cc1 do in these assays?
SW480 rerep: 1.4%; KB-3-1 cytotox: inactive; D3 antag: 16.7; MCF10A rereplic: 1.4%; KB-V1 MDR tox: 14.6µM*; D3 ag: -1.5

Results for CCCCN(CCCC)S(=O)(=O)c1ccc(N2CCCC2=O)c([N+](=O)[O-])c1 ?
SW480 rerep: 21.6%; KB-3-1 cytotox: inactive; D3 antag: 12.2; MCF10A rereplic: 18.6%; KB-V1 MDR tox: inconclusive; D3 ag: 1.4

How did CCC(c1nnnn1Cc1ccccc1)N1CCN(C/C=C/c2ccccc2)CC1 (centres undefined) do in these assays?
KB-3-1 cytotox: inactive; D3 antag: -98.8*; KB-V1 MDR tox: inactive; D3 ag: -8.4

Results for CSCCCN1CCCC(CO)(Cc2ccccc2F)C1 (centres undefined) ?
SW480 rerep: 7.8%; KB-3-1 cytotox: inactive; D3 antag: -56.2*; MCF10A rereplic: 18.8%; KB-V1 MDR tox: inactive; D3 ag: -7.4

How did COc1ccccc1CC(O)CC1c2c(cc3c(c2OC)OCO3)CCN1C (centres undefined) do in these assays?
SW480 rerep: -26.8%; KB-3-1 cytotox: inconclusive; D3 antag: -3.7; MCF10A rereplic: -0.4%; KB-V1 MDR tox: inactive; D3 ag: -1.0

Results for O=C(C[n+]1cccc2cc(Cl)ccc21)c1ccc(I)cc1 ?
KB-3-1 cytotox: inconclusive; KB-V1 MDR tox: inactive

What do the screens show for `N#Cc1ccccc1OCCCN1CCC(C(O)(c2ccccc2)c2ccccc2)CC1`?
KB-3-1 cytotox: inconclusive; D3 antag: -96.2*; KB-V1 MDR tox: 23.1µM*; D3 ag: -18.1

Results for O=C(NC1CCN(Cc2ccccc2)CC1)c1cccc(NS(=O)(=O)c2ccc(Br)cc2)c1 ?
SW480 rerep: 1.9%; KB-3-1 cytotox: inconclusive; D3 antag: -109.0*; MCF10A rereplic: 11.8%; KB-V1 MDR tox: inactive; D3 ag: -27.5

How did O=C(NCc1ccc2c(c1)OCO2)c1ccc(CSCc2ccc(Cl)cc2)o1 do in these assays?
SW480 rerep: -4.7%; KB-3-1 cytotox: inactive; D3 antag: -29.2; MCF10A rereplic: inconclusive; KB-V1 MDR tox: 20.6µM*; D3 ag: -6.3

How did C[C@@H]1CN([C@@H](C)CO)C(=O)Cc2cc(NC(=O)Nc3ccc(C(F)(F)F)cc3)ccc2O[C@@H]1CN(C)S(=O)(=O)c1ccc(Cl)cc1 do in these assays?
SW480 rerep: 5.8%; KB-3-1 cytotox: inconclusive; D3 antag: 14.1; MCF10A rereplic: inconclusive; KB-V1 MDR tox: inactive; D3 ag: -19.1

Results for CCN(CC)CCNC(=O)c1[nH]c2ccccc2c1Sc1ccc(Cl)cc1 ?
KB-3-1 cytotox: inactive; KB-V1 MDR tox: inactive; D3 ag: -17.8

How did COc1ccccc1/C=C/c1nc(S(=O)(=O)c2ccccc2)c(N(C)C)o1 do in these assays?
SW480 rerep: inconclusive; KB-3-1 cytotox: inactive; D3 antag: 11.7; MCF10A rereplic: 20.6µM*; KB-V1 MDR tox: inactive; D3 ag: -1.5

Results for O=C(CN1CCCC1)Nc1ccc2c(c1)CCC2 ?
SW480 rerep: 3.8%; KB-3-1 cytotox: inactive; D3 antag: -22.7; MCF10A rereplic: 18.2%; KB-V1 MDR tox: inactive; D3 ag: -10.2

Results for N#CCc1c(C#N)c(N)nc(N2CCN(c3ccc(F)cc3)CC2)c1C#N ?
SW480 rerep: -3.3%; KB-3-1 cytotox: inconclusive; D3 antag: -10.5; MCF10A rereplic: inconclusive; KB-V1 MDR tox: 11.6µM*; D3 ag: 19.2

What do the screens show for `Cc1csc(N/N=C/c2ccccn2)n1`?
SW480 rerep: 3.66µM*; KB-3-1 cytotox: inconclusive; D3 antag: 7.0; MCF10A rereplic: inconclusive; KB-V1 MDR tox: inconclusive; D3 ag: 8.0

Results for CSc1ccccc1NC(=O)CN1CCN(S(=O)(=O)c2ccccc2[N+](=O)[O-])CC1 ?
SW480 rerep: -6.6%; KB-3-1 cytotox: inactive; D3 antag: 9.4; MCF10A rereplic: 21.5%; KB-V1 MDR tox: 3.66µM*; D3 ag: 1.3

Results for O=C(Nc1ccc2c(c1)OCO2)c1cc(-c2ccc(O)cc2)on1 ?
SW480 rerep: inconclusive; KB-3-1 cytotox: inactive; D3 antag: 13.7; MCF10A rereplic: 10.3µM*; KB-V1 MDR tox: inactive; D3 ag: 3.7

What do the screens show for `COc1ccccc1-c1cc(C(F)(F)F)nc(N2CCCCC2)n1`?
SW480 rerep: -0.5%; KB-3-1 cytotox: inactive; D3 antag: -7.6; MCF10A rereplic: 25.6%; KB-V1 MDR tox: inactive; D3 ag: 0.8

What do the screens show for `CCOC(=O)N1CCN(S(=O)(=O)c2ccc(C(=O)Nc3nnc(CSC)o3)cc2)CC1`?
SW480 rerep: -1.2%; KB-3-1 cytotox: inactive; D3 antag: 10.4; MCF10A rereplic: 0.1%; KB-V1 MDR tox: inactive; D3 ag: 5.0

What do the screens show for `COC(=O)c1ccsc1NC(=O)CS(=O)(=O)c1ccccc1`?
SW480 rerep: -0.8%; KB-3-1 cytotox: inactive; D3 antag: -101.8*; MCF10A rereplic: 6.2%; KB-V1 MDR tox: inactive; D3 ag: -14.7

Results for Cc1cc(C)cc(N(CCC(=O)O)S(=O)(=O)c2ccc3ccccc3c2)c1 ?
SW480 rerep: inconclusive; KB-3-1 cytotox: inactive; D3 antag: 1.1; MCF10A rereplic: 8.2µM*; KB-V1 MDR tox: inactive; D3 ag: -14.2

How did Nc1nc(NCc2ccco2)nc(N2CCCC2)c1[N+](=O)[O-] do in these assays?
SW480 rerep: -54.7%; KB-3-1 cytotox: inactive; D3 antag: 2.6; MCF10A rereplic: -0.1%; KB-V1 MDR tox: inconclusive; D3 ag: -1.8

How did CCN1C(=O)c2ccccc2Sc2ccc(NC(=O)c3ccc(C)c(F)c3)cc21 do in these assays?
KB-3-1 cytotox: inconclusive; KB-V1 MDR tox: inconclusive; D3 ag: -6.0

What do the screens show for `O=C(Nc1cccc(Cl)c1)c1ccc(NCCCN2CCOCC2)c([N+](=O)[O-])c1`?
SW480 rerep: -0.6%[9.22 µM]; KB-3-1 cytotox: inactive; D3 antag: -89.0*; MCF10A rereplic: inconclusive; KB-V1 MDR tox: inconclusive; D3 ag: -12.0

What do the screens show for `O=S(=O)(c1ccc(-c2cc(C(F)(F)F)on2)s1)N1CCN(c2cccc(Cl)c2)CC1`?
D3 ag: -6.5

What do the screens show for `CCOc1ccc(NC(=O)CN(C)C(=O)c2ccccc2OCCOc2ccccc2)cc1OCC`?
SW480 rerep: 0.0%; KB-3-1 cytotox: inactive; D3 antag: -2.0; MCF10A rereplic: 10.4%; KB-V1 MDR tox: 2.31µM*; D3 ag: -2.2
